Results as given in PubChem BioAssay.
For some of these results: Potency and affinity values are given separately. The source made the active and inactive calls. Unless noted, the rule behind the calls is not given here.

How the values were obtained:
[1] = antimalarial activity against Dd2 strain (AID 2302;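 active = growth inhibition above 50% at the single 2 µM test dose, taken to imply half-maximal potency below 2 µM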;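 note: 0% = DMSO untreated growth and 100% = chloroquine plus artemisinin killed control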); details: P. falciparum Dd2 in RBCs, LDH growth readout, 72 h; at 2 µM; stronger effect = higher value
[2] = HepG2 cytotoxicity, primary screen, cytotoxicity control for P. falciparum antimalarial project, cell-based, ATP luminescence (AID 2303;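 active = inhibition above 50%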;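 note: 0% = DMSO wells and 100% = digitonin-killed cells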); details: HepG2 viability, 24-48 h, at 10 µM, stronger effect = higher value
[3] = target: L-lactate dehydrogenase (Plasmodium falciparum (isolate CDC / Honduras)) (UniProt Q27743); test: PfLDH activity inhibition – cell lysate, 3D7 strain, counter-screen for P. falciparum growth inhibition project (AID 2304);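 note: 0% = vehicle and 100% = reference inhibitor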; details: P. falciparum 3D7 crude extract, LDH APAD/NBT absorbance; at 2 µM; stronger effect = higher value
[4] = inhibition of 3D7 malaria parasite growth – strain 3D7 (AID 2306);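 note: 0% = DMSO wells and 100% = chloroquine plus artemisinin control wells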; details: P. falciparum 3D7 erythrocytic growth, LDH absorbance, 72 h; at 2 µM; stronger effect = higher value
[5] = target: Calcium-dependent protein kinase 1 (Plasmodium falciparum (isolate 3D7)) (UniProt P62344); test: PfCDPK1 kinase inhibitors, biochemical, TCAMS library (AID 1159585; cut-off not given, nearly all actives have IC50 up to about 0.98 µM;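 note: inhibitors leave more ATP so luminescence rises with inhibition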); details: recombinant PfCDPK1, Kinase-Glo ATP depletion luminescence
[6] = target: Plasmodium falciparum protein kinase 6 (PK6, PF3D7_1337100) (UniProt Q8IDW1); test: PfPK6 kinase inhibitors, biochemical, TCAMS library (AID 1159586); details: recombinant PfPK6, Kinase-Glo ATP depletion luminescence
[7] = target: Protein kinase 7 (PK7), Plasmodium falciparum 3D7 (PF3D7_0213400) (UniProt Q7YTF7); test: inhibition of Plasmodium PK7 catalytic activity – biochemical, TCAMS antimalarial set, Kinase-Glo luminescence (AID 1159587); details: recombinant PfPK7, Kinase-Glo ATP depletion luminescence
[8] = target: Calcium-dependent protein kinase 4 (Plasmodium falciparum (isolate 3D7)) (UniProt Q8IBS5); test: PfCDPK4 kinase inhibitors, biochemical, TCAMS library (AID 1159588; cut-off not given, nearly all actives have IC50 up to about 0.91 µM); details: recombinant PfCDPK4, Kinase-Glo ATP depletion luminescence
Sequence of Calcium-dependent protein kinase 4 (Plasmodium falciparum (isolate 3D7)) (Q8IBS5 whole entry, looked up): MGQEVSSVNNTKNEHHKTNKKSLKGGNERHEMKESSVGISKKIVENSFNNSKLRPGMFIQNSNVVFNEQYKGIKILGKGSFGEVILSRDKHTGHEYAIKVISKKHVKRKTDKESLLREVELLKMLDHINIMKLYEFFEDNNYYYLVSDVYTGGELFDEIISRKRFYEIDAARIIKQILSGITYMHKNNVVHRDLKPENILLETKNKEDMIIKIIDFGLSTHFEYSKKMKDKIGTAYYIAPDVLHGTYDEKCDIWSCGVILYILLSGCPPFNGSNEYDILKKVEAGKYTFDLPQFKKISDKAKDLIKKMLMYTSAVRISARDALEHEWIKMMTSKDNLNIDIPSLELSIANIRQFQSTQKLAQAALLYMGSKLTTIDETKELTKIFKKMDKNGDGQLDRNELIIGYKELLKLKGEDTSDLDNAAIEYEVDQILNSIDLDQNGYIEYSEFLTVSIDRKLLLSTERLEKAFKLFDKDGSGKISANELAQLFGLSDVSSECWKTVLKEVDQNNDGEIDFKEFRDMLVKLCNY

Sequence of Protein kinase 7 (PK7), Plasmodium falciparum 3D7 (PF3D7_0213400) (Q7YTF7 1-343): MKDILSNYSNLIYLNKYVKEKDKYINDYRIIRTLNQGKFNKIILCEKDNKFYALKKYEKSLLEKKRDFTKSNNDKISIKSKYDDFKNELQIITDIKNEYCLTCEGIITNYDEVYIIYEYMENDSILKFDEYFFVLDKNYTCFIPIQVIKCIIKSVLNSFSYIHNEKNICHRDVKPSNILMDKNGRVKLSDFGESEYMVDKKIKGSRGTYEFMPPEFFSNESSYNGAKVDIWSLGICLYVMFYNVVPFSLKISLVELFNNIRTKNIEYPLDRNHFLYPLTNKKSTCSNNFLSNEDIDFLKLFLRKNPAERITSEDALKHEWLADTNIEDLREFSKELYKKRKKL
Sequence of L-lactate dehydrogenase (Plasmodium falciparum (isolate CDC / Honduras)) (Q27743 whole entry, looked up): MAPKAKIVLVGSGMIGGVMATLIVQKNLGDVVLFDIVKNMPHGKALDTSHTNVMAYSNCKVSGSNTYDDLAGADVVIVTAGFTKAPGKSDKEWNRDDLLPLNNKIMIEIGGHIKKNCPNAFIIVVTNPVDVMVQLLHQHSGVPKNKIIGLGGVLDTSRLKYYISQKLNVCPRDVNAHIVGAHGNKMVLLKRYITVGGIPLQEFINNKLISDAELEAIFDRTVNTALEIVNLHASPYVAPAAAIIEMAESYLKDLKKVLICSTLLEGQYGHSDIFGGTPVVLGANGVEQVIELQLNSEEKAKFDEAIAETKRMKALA
Sequence of Calcium-dependent protein kinase 1 (Plasmodium falciparum (isolate 3D7)) (P62344 whole entry, looked up): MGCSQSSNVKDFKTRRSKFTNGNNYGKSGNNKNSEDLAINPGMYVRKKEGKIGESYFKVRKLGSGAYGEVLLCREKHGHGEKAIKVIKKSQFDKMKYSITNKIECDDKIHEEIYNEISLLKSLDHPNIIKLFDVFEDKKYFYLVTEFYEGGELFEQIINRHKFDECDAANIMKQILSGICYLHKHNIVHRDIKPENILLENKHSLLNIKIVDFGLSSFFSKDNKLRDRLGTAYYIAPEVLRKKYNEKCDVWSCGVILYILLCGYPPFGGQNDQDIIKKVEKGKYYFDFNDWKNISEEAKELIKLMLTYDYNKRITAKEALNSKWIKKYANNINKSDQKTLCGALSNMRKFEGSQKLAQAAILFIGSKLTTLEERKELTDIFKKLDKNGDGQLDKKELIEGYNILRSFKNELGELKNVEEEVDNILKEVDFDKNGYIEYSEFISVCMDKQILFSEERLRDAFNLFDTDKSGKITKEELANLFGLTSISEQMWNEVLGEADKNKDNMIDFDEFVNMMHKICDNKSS
Sequence of Plasmodium falciparum protein kinase 6 (PK6, PF3D7_1337100) (Q8IDW1 1-305): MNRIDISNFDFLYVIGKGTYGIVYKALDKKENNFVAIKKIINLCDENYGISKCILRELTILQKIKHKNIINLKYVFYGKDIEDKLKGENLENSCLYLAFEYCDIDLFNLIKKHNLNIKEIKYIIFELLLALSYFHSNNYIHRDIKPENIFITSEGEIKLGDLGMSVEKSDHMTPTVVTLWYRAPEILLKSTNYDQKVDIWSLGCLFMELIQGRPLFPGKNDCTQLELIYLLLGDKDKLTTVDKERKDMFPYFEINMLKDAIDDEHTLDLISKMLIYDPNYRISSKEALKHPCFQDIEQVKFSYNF

FC(F)(F)c1cccc(Nc2nc3ccccc3nc2Nc2cccc(C(F)(F)F)c2)c1
active: growth inhibition [1] 100% | growth inhibition [4] 101%
inactive: inhibition [2] 45% | inhibition [3] 2% | outcome [5] | outcome [6] | outcome [7] | outcome [8]

Oc1ccc(CCCNc2nc(NCc3ccccc3-c3ccccc3)nc(N3CCNCC3)n2)cc1
active: growth inhibition [4] 94%
inactive: growth inhibition [1] 48% | inhibition [2] 39% | inhibition [3] 5% | outcome [5] | outcome [6] | outcome [7] | outcome [8]

CCCCN(CCCC)C(=O)CC(O)c1cc2c(Cl)cc(Cl)cc2c2cc(C(F)(F)F)ccc12 (stereo not drawn)
active: growth inhibition [1] 68% | growth inhibition [4] 92%
inactive: inhibition [2] -12% | inhibition [3] -2% | outcome [5] | outcome [6] | outcome [7] | outcome [8]

CCCCNC(=O)[C@@H]1CCCN1C(=O)c1ccc(O)c(-c2ccc(Cl)c(Cl)c2)c1
active: growth inhibition [1] 92% | growth inhibition [4] 98%
inactive: inhibition [2] -1% | inhibition [3] -1% | outcome [5] | outcome [6] | outcome [7] | outcome [8]

Cc1cccc(C(=O)Nc2ccnc(N3CCCN(Cc4cccc(O)c4)CC3)c2)c1
inactive: growth inhibition [1] 13% | inhibition [2] -21% | inhibition [3] 3% | outcome [5] | outcome [6] | outcome [7] | outcome [8]
active: growth inhibition [4] 84%

CCC[C@]1(C)CSc2ccccc2[C@@H](c2ccccc2)N1
inactive: growth inhibition [1] 2% | inhibition [3] -3% | outcome [5] | outcome [6] | outcome [7] | outcome [8]
active: inhibition [2] 60% | growth inhibition [4] 87%

COc1ccc(S(=O)(=O)NC2CCN(CCNC(=O)Nc3cc(C)nc4ccccc34)C2)cc1 (stereo not drawn)
active: growth inhibition [4] 88%
inactive: growth inhibition [1] 41% | inhibition [2] -2% | inhibition [3] 1% | outcome [5] | outcome [6] | outcome [7] | outcome [8]

Cc1cccc(-c2nc(Nc3ccncc3)c3cc(N(C)C)ccc3n2)n1
active: growth inhibition [1] 63% | growth inhibition [4] 98%
inactive: inhibition [2] 5% | inhibition [3] -2% | outcome [5] | outcome [6] | outcome [7] | outcome [8]

CC(=O)Nc1cccc(C(=O)Nc2cccc(-c3csc(-c4nc5ccccc5[nH]4)c3)c2)c1
active: growth inhibition [1] 97% | growth inhibition [4] 96%
inactive: inhibition [2] 39% | inhibition [3] 1% | outcome [5] | outcome [6] | outcome [7] | outcome [8]

CN1CCN(CCCN(Cc2csc(-c3ccc(CNCc4ccccc4)cc3)n2)C(=O)Nc2cccc(Cl)c2)CC1
inactive: inhibition [2] 32% | inhibition [3] -5% | outcome [5] | outcome [6] | outcome [7] | outcome [8]
active: growth inhibition [1] 67% | growth inhibition [4] 102%

N#Cc1cccc(C(=O)Nc2ccc(-c3ccc(CN4CCCC4)cc3)cc2)c1
inactive: growth inhibition [1] 32% | inhibition [2] 38% | inhibition [3] -5% | outcome [5] | outcome [6] | outcome [7] | outcome [8]
active: growth inhibition [4] 92%

CN1CCCc2ccc(NC(=O)c3cnc(-c4ccccc4)cn3)cc21
active: growth inhibition [1] 82% | growth inhibition [4] 87%
inactive: inhibition [2] 24% | inhibition [3] 2% | outcome [5] | outcome [6] | outcome [7] | outcome [8]

CCOC(=O)c1[nH]c(-c2ccc(-c3ccccc3)cc2)nc1N
active: growth inhibition [4] 98%
inactive: growth inhibition [1] 2% | inhibition [2] -1% | inhibition [3] 6% | outcome [5] | outcome [6] | outcome [7] | outcome [8]

CN1CCC(NCc2cccc(-c3cccc(S(=O)(=O)NCc4ccccc4)c3)c2)CC1
inactive: growth inhibition [1] 6% | inhibition [3] -2% | outcome [5] | outcome [6] | outcome [7] | outcome [8]
active: inhibition [2] 57% | growth inhibition [4] 100%

CSc1cccc(Nc2nc3ccc(S(=O)(=O)NC(C)C(C)C)cc3n2[C@H](C)C(C)(C)C)c1 (stereo partly drawn)
active: growth inhibition [1] 98% | growth inhibition [4] 97%
inactive: inhibition [2] -10% | inhibition [3] 0% | outcome [5] | outcome [6] | outcome [7] | outcome [8]

CCN(CC)CCOc1c(Cl)cc(Cl)cc1CNCCCNc1cc(=O)c2ccccc2[nH]1
active: growth inhibition [4] 97%
inactive: growth inhibition [1] 6% | inhibition [2] 11% | inhibition [3] -1% | outcome [5] | outcome [6] | outcome [7] | outcome [8]

CCc1ccc(CN2CCC(NC(=O)c3ccc(-c4ccccc4F)s3)CC2)cc1
inactive: growth inhibition [1] 12% | inhibition [2] 35% | inhibition [3] 2% | outcome [5] | outcome [6] | outcome [7] | outcome [8]
active: growth inhibition [4] 80%

Cc1cc(N2CCN(C(=O)OC(C)(C)C)CC2)ccc1N
active: growth inhibition [4] 92%
inactive: growth inhibition [1] 38% | inhibition [2] 11% | inhibition [3] -2% | outcome [5] | outcome [6] | outcome [7] | outcome [8]

N#CCCn1nc(-c2ccc(Cl)cc2)c2c(c1=O)CCCC2
active: growth inhibition [4] 94%
inactive: growth inhibition [1] 32% | inhibition [2] 0% | inhibition [3] -1% | outcome [5] | outcome [6] | outcome [7] | outcome [8]

CN1CCN(c2cc3c(Nc4ccc5c(cnn5Cc5ccccc5)c4)ncnc3cn2)CC1
active: growth inhibition [4] 88%
inactive: growth inhibition [1] 35% | inhibition [2] 9% | inhibition [3] 5% | outcome [5] | outcome [6] | outcome [7] | outcome [8]

CN1C(=C2SC(=Nc3ccc4ncccc4c3)N(Cc3ccccc3)C2=O)Sc2ccc(Cl)cc21
inactive: inhibition [2] 4% | inhibition [3] -2% | outcome [5] | outcome [6] | outcome [7] | outcome [8]
active: growth inhibition [1] 75% | growth inhibition [4] 99%

CN(C)CCCOc1ccc(CNCc2cccc(Oc3ccc(Cl)cc3)c2)cc1
active: inhibition [2] 52% | growth inhibition [4] 100%
inactive: growth inhibition [1] 30% | inhibition [3] 0% | outcome [5] | outcome [6] | outcome [7] | outcome [8]

CC(c1cccc(S(=O)(=O)NCc2cccc(C(F)(F)F)c2)c1)N1CCC(N2CCCCC2)CC1 (stereo not drawn)
inactive: growth inhibition [1] 35% | inhibition [2] 37% | inhibition [3] 2% | outcome [5] | outcome [6] | outcome [7] | outcome [8]
active: growth inhibition [4] 99%

Nc1ccc(-c2nc3ccc(Cc4ccc5nc(-c6ccc(N)cc6)[nH]c5c4)cc3[nH]2)cc1
active: growth inhibition [1] 96% | growth inhibition [4] 100%
inactive: inhibition [2] 47% | inhibition [3] 2% | outcome [5] | outcome [6] | outcome [7] | outcome [8]

Nc1nc(N)c2c3c(cnc2n1)CCCC3
active: inhibition [2] 61% | growth inhibition [4] 95%
inactive: growth inhibition [1] -4% | inhibition [3] -4% | outcome [5] | outcome [6] | outcome [7] | outcome [8]

CN1CCN(Cc2ccc(-c3ccc4c(Nc5ccc(Oc6ccccn6)cc5)ccnc4c3)o2)CC1
inactive: inhibition [2] 13% | inhibition [3] -3% | outcome [5] | outcome [6] | outcome [7] | outcome [8]
active: growth inhibition [1] 99% | growth inhibition [4] 101%

c1ccc(Oc2ccc(Nc3nncc4ccccc34)cc2)cc1
active: growth inhibition [1] 82% | growth inhibition [4] 86%
inactive: inhibition [2] 20% | inhibition [3] 1% | outcome [5] | outcome [6] | outcome [7] | outcome [8]

N#Cc1ccc2nc(-c3cc(-c4cccc(F)c4)cnc3N)[nH]c2c1
active: growth inhibition [1] 93% | growth inhibition [4] 100%
inactive: inhibition [2] 46% | inhibition [3] 5% | outcome [5] | outcome [6] | outcome [7] | outcome [8]

O=C(NCCc1ccc(Cl)c(Cl)c1)[C@@H]1CCCN1C(=O)c1ccc(O)c(-c2cccc(C(F)(F)F)c2)c1
inactive: inhibition [2] 0% | inhibition [3] -7% | outcome [5] | outcome [6] | outcome [7] | outcome [8]
active: growth inhibition [1] 82% | growth inhibition [4] 97%

COc1cc(NC(=O)Nc2cccc3ccccc23)c(OC)cc1Cl
active: growth inhibition [1] 71% | growth inhibition [4] 97%
inactive: inhibition [2] -12% | inhibition [3] 3% | outcome [5] | outcome [6] | outcome [7] | outcome [8]

CC(=O)N[C@H](C(=O)Nc1ccc(-c2ccc(-c3nc4ccc(C(F)(F)F)cc4[nH]3)cc2)cc1)C(C)C
inactive: inhibition [2] 24% | inhibition [3] 7% | outcome [5] | outcome [6] | outcome [7] | outcome [8]
active: growth inhibition [1] 76% | growth inhibition [4] 88%

CC1(C)N=C(N)N=C(N)N1OCCSc1ccccc1
active: growth inhibition [1] 95% | inhibition [2] 68% | growth inhibition [4] 95%
inactive: inhibition [3] 3% | outcome [5] | outcome [6] | outcome [7] | outcome [8]

CN1CC=C(c2csc3ccc(NC(=O)Nc4ccc(-c5ccncc5)c5ccccc45)cc23)CC1
active: growth inhibition [1] 99% | growth inhibition [4] 93%
inactive: inhibition [2] 20% | inhibition [3] 1% | outcome [5] | outcome [6] | outcome [7] | outcome [8]

Cc1cccc2[nH]c(-c3cccc(-c4ccc(NC(=O)c5cnccc5C(F)(F)F)cc4)c3)nc12
inactive: growth inhibition [1] 37% | inhibition [3] -3% | outcome [5] | outcome [6] | outcome [7] | outcome [8]
active: inhibition [2] 60% | growth inhibition [4] 100%

Cc1[nH]c(C)c(-c2ccc(C#Cc3ccc(F)cc3F)cc2)c(=O)c1Br
active: growth inhibition [1] 98% | growth inhibition [4] 97%
inactive: inhibition [2] 11% | inhibition [3] -1% | outcome [5] | outcome [6] | outcome [7] | outcome [8]

Fc1cccc(Cn2ncc3cc(Nc4ncnc5sc(C#Cc6ncc[nH]6)cc45)ccc32)c1
active: growth inhibition [4] 101%
inactive: growth inhibition [1] 30% | inhibition [2] 31% | inhibition [3] 0% | outcome [5] | outcome [6] | outcome [7] | outcome [8]

CCc1nc(N)nc(N)c1-c1ccccc1
inactive: growth inhibition [1] 1% | inhibition [3] -2% | outcome [5] | outcome [6] | outcome [7] | outcome [8]
active: inhibition [2] 53% | growth inhibition [4] 92%

O=C(NCc1cccs1)[C@H](Cc1ccccc1)Nc1ccnc(NCCc2ccc(F)cc2)n1
inactive: inhibition [2] 1% | inhibition [3] -2% | outcome [5] | outcome [6] | outcome [7] | outcome [8]
active: growth inhibition [1] 52% | growth inhibition [4] 85%

COc1cc(Cc2cnc(N)nc2N)cc(OCCCc2cc(OCc3ccccc3)no2)c1OC
active: growth inhibition [4] 86%
inactive: growth inhibition [1] 4% | inhibition [2] 30% | inhibition [3] 2% | outcome [5] | outcome [6] | outcome [7] | outcome [8]

O=C(/C=C/c1ccc(Cl)c(Cl)c1)NCCCCCN1CCC(NC(=O)Nc2ccc(F)c(F)c2)CC1
inactive: growth inhibition [1] 4% | inhibition [2] 24% | inhibition [3] 2% | outcome [5] | outcome [6] | outcome [7] | outcome [8]
active: growth inhibition [4] 99%

O=C(Nc1cccc(F)c1)N1CCC(CN2CCOC(c3ccccc3)(c3ccccc3)C2)CC1
inactive: inhibition [2] 12% | inhibition [3] 7% | outcome [5] | outcome [6] | outcome [7] | outcome [8]
active: growth inhibition [1] 97% | growth inhibition [4] 96%
